Experimental data reported in article PMC11006913.
Changes are numbered by the printed parent chain.

Key:
NKX2-6 [1] = target: T1, NKX2-6 (Homo sapiens, UniProt A6NCS4 118-204); experiment: PBM; 200 nM protein, PBS; details: dsDNA, one strand shown
T1 sequence: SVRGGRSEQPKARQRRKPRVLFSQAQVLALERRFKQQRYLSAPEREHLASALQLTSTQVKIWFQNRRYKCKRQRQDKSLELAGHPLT

NKX2-6 [2] = target: T2, NKX2-6 (Homo sapiens, UniProt A6NCS4 118-204, F151L); experiment: PBM; 200 nM protein, PBS; details: dsDNA, one strand shown
T2 sequence: T1 sequence with F34L

Sequence	binding signal (NKX2-6 [1])	binding signal (NKX2-6 [2])
ATACTTAG	13.1 upbm affinity estimate (log intensity, higher = more binding, comparable within an allelic series)	10.4 upbm affinity estimate (log intensity, higher = more binding, comparable within an allelic series)
TAAGAAGA	11.5 upbm affinity estimate (log intensity, higher = more binding, comparable within an allelic series)	9.88 upbm affinity estimate (log intensity, higher = more binding, comparable within an allelic series)
ACGCATCC	9.51 upbm affinity estimate (log intensity, higher = more binding, comparable within an allelic series)	9.35 upbm affinity estimate (log intensity, higher = more binding, comparable within an allelic series)
ATCCCAGG	9.47 upbm affinity estimate (log intensity, higher = more binding, comparable within an allelic series)	9.43 upbm affinity estimate (log intensity, higher = more binding, comparable within an allelic series)
CAGATCCC	9.68 upbm affinity estimate (log intensity, higher = more binding, comparable within an allelic series)	9.49 upbm affinity estimate (log intensity, higher = more binding, comparable within an allelic series)
AGTATGTA	11.6 upbm affinity estimate (log intensity, higher = more binding, comparable within an allelic series)	9.91 upbm affinity estimate (log intensity, higher = more binding, comparable within an allelic series)
GGTGCGAC	9.44 upbm affinity estimate (log intensity, higher = more binding, comparable within an allelic series)	9.43 upbm affinity estimate (log intensity, higher = more binding, comparable within an allelic series)
GGGCGGCA	9.62 upbm affinity estimate (log intensity, higher = more binding, comparable within an allelic series)	9.36 upbm affinity estimate (log intensity, higher = more binding, comparable within an allelic series)
CGGGGGCC	9.04 upbm affinity estimate (log intensity, higher = more binding, comparable within an allelic series)	9.04 upbm affinity estimate (log intensity, higher = more binding, comparable within an allelic series)
AGTGCCAC	11.6 upbm affinity estimate (log intensity, higher = more binding, comparable within an allelic series)	9.9 upbm affinity estimate (log intensity, higher = more binding, comparable within an allelic series)
CTTAAGGC	11.5 upbm affinity estimate (log intensity, higher = more binding, comparable within an allelic series)	9.76 upbm affinity estimate (log intensity, higher = more binding, comparable within an allelic series)
CGGGATCC	9.34 upbm affinity estimate (log intensity, higher = more binding, comparable within an allelic series)	9.34 upbm affinity estimate (log intensity, higher = more binding, comparable within an allelic series)
AACACGCC	9.5 upbm affinity estimate (log intensity, higher = more binding, comparable within an allelic series)	9.31 upbm affinity estimate (log intensity, higher = more binding, comparable within an allelic series)
CCTTAATC	11.3 upbm affinity estimate (log intensity, higher = more binding, comparable within an allelic series)	9.82 upbm affinity estimate (log intensity, higher = more binding, comparable within an allelic series)
CCACAGCG	8.94 upbm affinity estimate (log intensity, higher = more binding, comparable within an allelic series)	9.3 upbm affinity estimate (log intensity, higher = more binding, comparable within an allelic series)
GCATCGGC	9.23 upbm affinity estimate (log intensity, higher = more binding, comparable within an allelic series)	9.43 upbm affinity estimate (log intensity, higher = more binding, comparable within an allelic series)
CGGCGTGA	9.3 upbm affinity estimate (log intensity, higher = more binding, comparable within an allelic series)	9.33 upbm affinity estimate (log intensity, higher = more binding, comparable within an allelic series)
CAGGGACG	9.36 upbm affinity estimate (log intensity, higher = more binding, comparable within an allelic series)	9.43 upbm affinity estimate (log intensity, higher = more binding, comparable within an allelic series)
CAGCTCAG	9.47 upbm affinity estimate (log intensity, higher = more binding, comparable within an allelic series)	9.39 upbm affinity estimate (log intensity, higher = more binding, comparable within an allelic series)
GGCGTTAC	9.36 upbm affinity estimate (log intensity, higher = more binding, comparable within an allelic series)	9.53 upbm affinity estimate (log intensity, higher = more binding, comparable within an allelic series)
ACGGACGA	9.27 upbm affinity estimate (log intensity, higher = more binding, comparable within an allelic series)	9.49 upbm affinity estimate (log intensity, higher = more binding, comparable within an allelic series)
CAGGGTCG	9.43 upbm affinity estimate (log intensity, higher = more binding, comparable within an allelic series)	9.26 upbm affinity estimate (log intensity, higher = more binding, comparable within an allelic series)
ATCACTCA	12.1 upbm affinity estimate (log intensity, higher = more binding, comparable within an allelic series)	9.9 upbm affinity estimate (log intensity, higher = more binding, comparable within an allelic series)
AGACGCTG	9.21 upbm affinity estimate (log intensity, higher = more binding, comparable within an allelic series)	9.48 upbm affinity estimate (log intensity, higher = more binding, comparable within an allelic series)
CCGCGCGG	9.66 upbm affinity estimate (log intensity, higher = more binding, comparable within an allelic series)	9.56 upbm affinity estimate (log intensity, higher = more binding, comparable within an allelic series)
GCTAAGTA	12.9 upbm affinity estimate (log intensity, higher = more binding, comparable within an allelic series)	10.4 upbm affinity estimate (log intensity, higher = more binding, comparable within an allelic series)
ACTTGACT	12.4 upbm affinity estimate (log intensity, higher = more binding, comparable within an allelic series)	10.4 upbm affinity estimate (log intensity, higher = more binding, comparable within an allelic series)
AAGTACTG	12.7 upbm affinity estimate (log intensity, higher = more binding, comparable within an allelic series)	10.3 upbm affinity estimate (log intensity, higher = more binding, comparable within an allelic series)
